3T3 cytotox: NIH 3T3 cell cytotoxicity | Potency, µM (highest dose often 96.7 µM), for the others: top-dose activity change, negative = cytotoxicity, hits mostly inhibitors | AID 1345082 | 94,000 compounds, 4.3% hits | NIH 3T3 viability, CellTiter-Glo ATP luminescence, 48-72 h; note: nearly all actives have a fitted effect of over 55% in size
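NIH 3T3 cells at 400 cells/well received 23 nL of compound by pintool and were incubated 48 or 72 h at 37 °C. Viability was read as ATP-coupled CellTiter-Glo luminescence.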
GPT2 inh: blocks human glutamate pyruvate transaminase 2 | Recombinant GPT2, coupled pyruvate oxidase/HRP Amplex Red fluorescence | Q8TD30 | Potency, µM (highest dose often 57.7 µM), without a hit: at the top dose activity change, negative = inhibition, usual class: inhibitors | 100,000 compounds, 0.25% hits | AID 1671188; note: nearly all actives have a fitted effect of over 60% in size
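GPT2 10ng/uL, a-KG 250uM, L-Ala 2mM, HEPES pH7.5 + 0.0001% Tween; 30 min RT. Then Amplex mix (PO/HRP/ThPP), 30 min RT dark, fluorescence. AOA 50uM used as positive control.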
FLuc inh: blocks purified firefly luciferase enzyme activity. 76,000 compounds, 2.5% hits. P08659. AID 1347043. purified P. pyralis luciferase, luminescence, biochemical. Potency, µM (series often up to 115 µM), hits mostly inhibitors; note: nearly all actives have a fitted effect of over 65% in size
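Luminescence read by CCD imaging after purified firefly luciferase (10nM final) was added to substrate buffer holding 10uM D-luciferin and 10uM ATP, pH 7.5, pre-dosed with compound.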
NPR1 antag: blocks ANP-stimulated signaling of human Npr1 receptor; P16066; HEK293 hNpr1 GloSensor cGMP, ANP-stimulated luminescence; Potency, µM (top dose mostly 46.3 µM), for inactives: at the top dose activity change, negative = inhibition, usual class: inhibitors; 76,000 compounds, 1.6% hits; calls by dose curve; note: nearly all actives have a fitted effect of over 60% in size
Target sequence (P16066 whole entry, looked up): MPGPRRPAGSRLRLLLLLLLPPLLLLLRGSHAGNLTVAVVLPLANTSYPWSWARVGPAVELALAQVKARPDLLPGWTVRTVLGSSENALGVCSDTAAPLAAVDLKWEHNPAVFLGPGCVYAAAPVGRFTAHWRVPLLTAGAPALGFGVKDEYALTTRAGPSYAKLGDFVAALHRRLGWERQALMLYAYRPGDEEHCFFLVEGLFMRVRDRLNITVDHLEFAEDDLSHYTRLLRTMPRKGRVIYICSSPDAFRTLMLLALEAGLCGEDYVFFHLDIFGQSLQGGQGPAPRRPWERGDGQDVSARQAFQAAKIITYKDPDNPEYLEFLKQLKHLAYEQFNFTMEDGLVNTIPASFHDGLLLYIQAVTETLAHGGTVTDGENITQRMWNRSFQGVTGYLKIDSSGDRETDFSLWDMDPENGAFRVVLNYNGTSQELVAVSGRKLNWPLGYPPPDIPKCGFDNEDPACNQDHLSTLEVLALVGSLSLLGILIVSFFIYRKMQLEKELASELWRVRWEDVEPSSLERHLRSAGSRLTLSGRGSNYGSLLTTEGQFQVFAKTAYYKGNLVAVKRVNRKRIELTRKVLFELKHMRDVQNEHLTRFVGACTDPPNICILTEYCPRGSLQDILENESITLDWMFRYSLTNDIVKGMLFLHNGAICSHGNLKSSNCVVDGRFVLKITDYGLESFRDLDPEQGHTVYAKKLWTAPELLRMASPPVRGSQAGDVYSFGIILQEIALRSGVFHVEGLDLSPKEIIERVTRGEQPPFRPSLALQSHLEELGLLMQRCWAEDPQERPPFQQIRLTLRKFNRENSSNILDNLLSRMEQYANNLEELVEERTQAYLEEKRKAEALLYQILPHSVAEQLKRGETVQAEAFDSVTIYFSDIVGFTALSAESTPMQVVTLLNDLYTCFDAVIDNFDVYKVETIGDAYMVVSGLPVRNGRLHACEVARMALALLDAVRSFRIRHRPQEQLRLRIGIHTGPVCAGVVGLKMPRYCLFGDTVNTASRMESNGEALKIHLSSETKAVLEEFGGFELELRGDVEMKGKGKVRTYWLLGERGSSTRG
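HEK293 cells stably expressing human Npr1 and cGMP GloSensor pGS-40F, loaded 2 h with 2% GloSensor reagent, given compound 30 min at room temperature. Luminescence read before and 20 min after 0.1 nM hNppA.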
HEK293 tox: cytotoxic compounds in HEK 293 cells. HEK 293 viability, ATP luminescence (CellTiter-Glo), 48-72 h. Potency, µM (highest dose often 115 µM), for inactives: at the highest dose activity change, negative = cytotoxicity, most hits filed as inhibitors. 94,000 compounds, 6.6% hits. AID 1345083; note: nearly all actives have a fitted effect of over 60% in size
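Cytotoxicity was scored by loss of ATP-coupled luminescence (CellTiter-Glo) in HEK 293 cells. Compound treatment ran 48 or 72 hr at 37 degree Celsius, 5% CO2, 95% humidity.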
An asterisk follows results filed as active; [ ] = another dose, or the depositor's remark. Only some compounds are listed: those with a hit (about 10% of all), similar ones and a draw of the others. Unless noted, calls come from the whole dose curve; as a rule, active = well fitted curve in the direction sought with a large enough effect; inconclusive = small, poorly fitted or top-dose-only effect, or another doubt; inactive = no such curve, though single readings can be large; an effect the other way counts as inactive or inconclusive. % is set by controls: 0 for no effect and ±100 for the full control effect; potency is the fitted concentration of half-maximal effect.

O=C(c1ccccc1)N1CCC2(CC1)Cc1ccccc1NC2=O was read as 3T3 cytotox inconclusive, GPT2 inh -5%[88.5 µM], FLuc inh inactive, NPR1 antag 0%[70.6 µM] and HEK293 tox inconclusive.
`O=C(C1CCC1)N1CCC(Oc2cccc(F)c2)C1` (stereo not given) gave 3T3 cytotox -1%, GPT2 inh -11%, FLuc inh inactive, NPR1 antag 3% and HEK293 tox -3%.
`CC(=O)Nc1cccc(-c2ccc3c(n2)c(=O)ncn3Cc2ccccc2)c1` gave 3T3 cytotox inconclusive, GPT2 inh 2%[88.5 µM], FLuc inh inactive, NPR1 antag -7%[70.6 µM] and HEK293 tox -6%[172 µM].
`CC1=C[C@@H](CN2CCN(C)CC2)[C@H](C(C)C)C[C@H]1Cc1nnc(-c2ccccc2F)o1` gave 3T3 cytotox inconclusive, GPT2 inh -3%[88.5 µM], FLuc inh inactive, NPR1 antag 1%[70.6 µM] and HEK293 tox 45µM*.
Screening C[S+](=O)([O-])c1cccc(NC(=O)Cc2c[nH]c3ncc(-c4cccnc4)cc23)c1 returned 3T3 cytotox 35µM*, GPT2 inh -9%[88.5 µM], FLuc inh inactive, NPR1 antag 9%[70.6 µM] and HEK293 tox inconclusive.
Screening O=C1CC2(CCN(Cc3ccc(C(F)(F)F)cc3)CC2)Oc2ccccc2N1c1ccccc1 returned 3T3 cytotox 25µM*, GPT2 inh 1%, FLuc inh inactive, NPR1 antag -29% and HEK293 tox 20µM*.
Screening Fc1ccc(CN2CCN(C3CCNC3)CC2)cc1Cl (stereo not given) returned 3T3 cytotox -8%, GPT2 inh inactive, FLuc inh inactive, NPR1 antag 8% and HEK293 tox -20%.
COCCn1c(=O)c(C(=O)N2CCN(C(=O)Cc3cccc(Cl)c3)CC2)nc2cccnc21 was read as 3T3 cytotox 4%, GPT2 inh 2% and HEK293 tox -4%.
`CC(C)CC(=O)N1CCOCC12CCN(Cc1ccc(C(C)C)cc1)CC2` gave 3T3 cytotox 71µM*, GPT2 inh 1%[88.5 µM], FLuc inh inactive, NPR1 antag 2%[70.6 µM] and HEK293 tox 100µM*.
Screening CCCCc1cc(C[C@H]2CNCC[C@H]2CC(=O)NCc2ccc(F)cc2)no1 returned 3T3 cytotox inconclusive, GPT2 inh inactive, FLuc inh inactive, NPR1 antag inconclusive and HEK293 tox inconclusive.
For O=C(/C=C/c1ccc(O)cc1)OC1[C@H](O)CC(O)(C(=O)O)C[C@H]1O (stereo not given in full) the results were GPT2 inh -8%[27.3 µM].
`COc1ccccc1Cn1c(=O)c(C(=O)N2CCN(C(=O)C3CCCC3)CC2)nc2cccnc21` gave 3T3 cytotox -29%, GPT2 inh -7% and HEK293 tox inconclusive.
Screening O=C(C1CCCC1)N1CCC(CCOc2ccccc2F)C1 (stereo not given) returned 3T3 cytotox inconclusive, GPT2 inh -21%, FLuc inh inactive, NPR1 antag -15% and HEK293 tox inconclusive.
Cc1ccccc1C(=O)N1CCC2(CC1)NC(=O)N(c1ccc(F)cc1)N2 was read as 3T3 cytotox inconclusive, GPT2 inh -15%, FLuc inh inactive, NPR1 antag 2% and HEK293 tox inconclusive.
Screening COCCN1C(=O)c2ccccc2C(C(=O)Nc2ccccc2O)C12CCCCC2 (stereo not given) returned 3T3 cytotox -20%, GPT2 inh -15%, FLuc inh inactive, NPR1 antag 1% and HEK293 tox -24%.
Screening O=C1NCN(Cc2ccc(Cl)cc2)C12CCN(Cc1ccc(C(F)(F)F)cc1)CC2 returned 3T3 cytotox inconclusive, GPT2 inh 0%, FLuc inh inactive, NPR1 antag -21% and HEK293 tox 40µM*.
For COc1cccc(-c2cccc(C(=O)N3CCN([S+](=O)([O-])c4cccc(C(F)(F)F)c4)CC3)c2)c1 the results were 3T3 cytotox -20%, GPT2 inh inactive and HEK293 tox inconclusive.
`O=C1COc2ccc(OCc3cncs3)nc2CN1Cc1ccccc1` gave 3T3 cytotox inconclusive, GPT2 inh -7%[88.5 µM], FLuc inh inactive, NPR1 antag -28%[70.6 µM] and HEK293 tox inconclusive.
Screening Cc1ccc(CC(=O)N2CCC(Cc3nc(-c4ccccc4)no3)CC2)cc1 returned 3T3 cytotox inconclusive, GPT2 inh inactive, FLuc inh inactive, NPR1 antag inconclusive and HEK293 tox inconclusive.
For Fc1ccc(-c2cnc3n2C[C@H](CNCc2ccc4c(c2)OCO4)OC3)cc1 the results were 3T3 cytotox 89µM*, GPT2 inh 4%[88.5 µM], FLuc inh inactive, NPR1 antag inconclusive and HEK293 tox 100µM*.
Cc1ccc(C(=O)N2CCC3(CC2)CCN(CCc2ccccc2)c2ccccc2O3)cc1 was read as 3T3 cytotox 40µM*, GPT2 inh inactive, FLuc inh inactive, NPR1 antag 10% and HEK293 tox inconclusive.
For O=C(N[C@H]1CO[C@H]2[C@@H]1OC[C@H]2OCc1ccccc1)c1ccc(C(F)(F)F)cc1 the results were 3T3 cytotox -29%[174 µM], GPT2 inh -22%[88.5 µM], FLuc inh inconclusive, NPR1 antag inconclusive and HEK293 tox 79µM*.
Screening Cc1nn(-c2ccc(C(F)(F)F)cc2)c(C)c1[C@@H]1C=C[C@@H](NC(=O)NC2CCCCC2)C1 returned 3T3 cytotox inconclusive, GPT2 inh inconclusive, FLuc inh inactive, NPR1 antag -20% and HEK293 tox inconclusive.
Screening CNc1cc(C2CC(NC(=O)COc3ccc(Cl)cc3C)C2)nc(N)n1 (stereo not given) returned 3T3 cytotox 40µM*, GPT2 inh inactive, FLuc inh inactive, NPR1 antag -10% and HEK293 tox 18µM*.
`CCCc1cc(C)[nH]c(=O)c1CNC(=O)c1cc(-c2ccc(N3CCN(C(C)C)CC3)nc2)cc2c1cnn2C(C)C` gave GPT2 inh 3%.
`O=C(Cc1ccsc1)N1CCC(n2cc(-c3nc(-c4ccccc4)no3)nn2)C1` (stereo not given) gave 3T3 cytotox -27%, GPT2 inh inactive, FLuc inh 56µM*, NPR1 antag -28% and HEK293 tox inconclusive.
Screening Cc1ccc(-c2noc([C@@H]3Cc4nc[nH]c4CN3C(=O)c3ccccc3)n2)cc1 returned 3T3 cytotox -19%[174 µM], GPT2 inh 3%[88.5 µM], FLuc inh 40µM*, NPR1 antag -1%[70.6 µM] and HEK293 tox 0%[172 µM].
CCCCCNC(=O)C1CCCN(c2nccc(Nc3ccccc3OC)n2)C1 (stereo not given) was read as 3T3 cytotox inconclusive, GPT2 inh -1% and HEK293 tox 40µM*.
Screening Cc1ccccc1CC(=O)Nc1ccc2ncnc(N3CCCCC3)c2c1 returned 3T3 cytotox inconclusive, GPT2 inh inactive, FLuc inh inactive, NPR1 antag -7% and HEK293 tox 40µM*.
